Rows were chosen to be rich in hits. Some 2.5% of all compounds tested hit in one or more screens of this group.
ASK1 inh = ASK1 kinase inhibitors, primary screen, biochemical, AlphaScreen | AlphaScreen MKK6 phosphorylation by ASK1, luminescence | Mitogen-activated protein kinase kinase kinase 5 (Homo sapiens), Q99683 | inhibition, % at 7.44 µM | 22,000 tested, 0.99% active; in the data active means inhibition above about 35%;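 further: 0% = median of compound wells and 100% = no enzyme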
ULK1 inh = ULK1 kinase inhibitors, primary screen, biochemical, AlphaScreen. AlphaScreen Atg13 phosphorylation by ULK1, luminescence. inhibition, % at 5.96 µM. 30,000 tested, 1.9% active. Serine/threonine-protein kinase ULK1 (Homo sapiens), O75385; in the data active means inhibition above about 43%;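 further: 0% = median of compound wells and 100% = no enzyme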
Starred values were filed as active, the others as inactive; . = no result shown; ! = not confirmed by another sample.

SMILES | ASK1 inh | ULK1 inh
CNC(=O)c1ccccc1Nc1cc(Nc2ccc(N3CCS(=O)CC3)cc2OC)ncc1C#N | 22 | 90*
Cc1ncc(CSSCc2cnc(C)c(O)c2CO)c(CO)c1O | . | 47*
Cn1nccc1Nc1nc(NC2CC2)c2ncn(-c3ccsc3)c2n1 | -6 | 17
Nc1cccc(-c2nc(NCc3cccnc3)c3[nH]cnc3n2)c1 | -12 | 69*
COc1cc2nc(Cl)nc(NCc3ccccc3)c2cc1OC | 4 | 2
CC(=O)c1cccc(-c2cc(Nc3ccc(N4CCOCC4)cc3)nc(N)n2)c1 | 8 | 8
Nc1nccc(-c2ccc3nc(C4COc5ccccc5C4)[nH]c(=O)c3c2)n1 (stereo unspecified) | 14 | -1
COc1cc(Nc2nc(NCCOc3ccccc3)c3[nH]cnc3n2)cc(OC)c1OC | 17 | 78*
FC(F)(F)c1cnc(Nc2ccc(N3CCOCC3)cc2)cc1Nc1cc(C2CC2)[nH]n1 | 25 | 80*
Nc1nccc(Nc2ccnc(Nc3ccc(N4CCOCC4)cc3)c2)n1 | 17 | 43*
O=C(CN1CCC2(CC1)NC(=O)N(Cc1ccc(Cl)cc1)C2=O)Nc1cccc(F)c1 | . | -9
CC(C)n1cnc2c(NCCCN3CCCC3=O)nc(-c3cccs3)nc21 | 0 | 5
COc1cc(Nc2nc(Nc3cccc(N(C)C)c3)ncc2C)cc(OC)c1OC | 21 | 63*
Cc1ncn(-c2ccc(Nc3nccc(-c4ccc(N5CCOCC5)cc4)n3)cc2)n1 | 7 | 16
CC(=O)Nc1ccc(Nc2nc(NC3CCC(O)CC3)nc3c2ncn3-c2ccsc2)cc1 (stereo unspecified) | 21 | 44*
O=C1C(=O)c2ncccc2-c2cccnc21 | . | 38
O=C(NCc1cccc(C(F)(F)F)c1)c1cccc(Nc2ccccc2)n1 | 0 | -13
CCN(CC)c1nc(NCc2cccnc2)nc(N2CCN(c3ccccn3)CC2)n1 | -1 | 3
c1ccc2c(-c3nc(NC4CC4)c4ncn(C5CCCCC5)c4n3)csc2c1 | 8 | 5
c1cc(N2CCOCC2)ccc1Nc1nc(Nc2ccc(N3CCOCC3)cc2)c2ncn(C3CCCCC3)c2n1 | -12 | 53*
CC(C)n1c(-c2cccc(N)c2)nc2c(Nc3ccc(Oc4ccccc4)cc3)ncnc21 | 13 | -11
CC(=O)Nc1ccc(Nc2nc(NCc3cccnc3)nc3c2ncn3-c2ccccc2)cc1 | -14 | 7
CNC(=O)c1ccccc1Nc1nc(Nc2ccc(-n3cnc(N4CCOCC4)n3)cc2)ncc1Cl | -27 | 36
COc1ccc(-c2nc(NCc3cccnc3)c3[nH]cnc3n2)cn1 | -15 | 8
Cn1nccc1Nc1nc(NC2CC2)c2ncn(-c3ccccc3)c2n1 | 8 | -2
SMILES | ASK1 inh | ULK1 inh
Cc1cnc(Nc2cccc(N(C)C)c2)nc1NCCCN1CCCC1=O | -8 | 20
CCCNc1nc(Nc2ccc(C(F)(F)F)cc2)nc2cc(OC)c(OC)cc12 | -14 | 7
c1ccc(CNc2nc(Nc3ccc(N4CCOCC4)cc3)nc3c2ncn3C2CCCCC2)cc1 | 5 | 9
COc1ccc(Nc2cc(NCCc3ccccn3)ncn2)cc1 | -5 | -3
O=C(Nc1ccc(N2CCOCC2)cc1)c1cncc(-c2ccc(N3CCOCC3)nc2)c1 | 10 | 15
O=C(NCc1ccccc1)c1ccc2nc(N3CCN(Cc4ccc5c(c4)OCO5)CC3)sc2c1 | -5 | 8
O=C(NCc1ccccc1)c1csc(NCc2cccnc2)n1 | 1 | -1
O=C(Nc1ccc(N2CCOCC2)cc1)c1cccc(Nc2ccncc2)c1 | -18 | 70*
CC(C)(C)OC(=O)NNS(=O)(=O)c1cccc([N+](=O)[O-])c1 | . | -7
FC(F)(F)c1ccc(Cn2cnc3c(NCCN4CCOCC4)nc(Nc4ccc(-n5ccnc5)cc4)nc32)cc1 | 2 | -18
CC(=O)Nc1ccccc1Nc1cc(Nc2ccc3c(c2)CC(=O)N3)ncc1C(F)(F)F | -12 | 82*
O=C(Nc1ccc(F)c(F)c1N1CCC2(CC1)OCCO2)c1ccc(Br)o1 | -18 | 53*
COc1ccc(-c2ncc(C)c(Nc3ccc(N4CCOCC4)cc3)n2)cc1 | 9 | 4
CCN(CC)c1nc(NCCOc2ccccc2)nc(N2CCN(c3ccccn3)CC2)n1 | 7 | 17
CCN(CC)CCC(=O)N1c2ccccc2Sc2ccc(Cl)cc21 | . | 37
CNC(=O)c1ccccc1Nc1cc(Nc2ccc(F)cc2OC)ncc1C(F)(F)F | -1 | 87*
CN(C)[C@@H]1C(=O)C(C(=O)NCN2CCCC2)=C(O)[C@@]2(O)C(=O)C3=C(O)c4c(O)cccc4[C@@](C)(O)C3CC12 (stereo partly specified) | . | 28
NC(=O)c1cccnc1 | . | -13
Cc1c(C)c2c(c(C)c1OC(=O)CCC(=O)O)CC[C@@](C)(CCC[C@H](C)CCC[C@H](C)CCCC(C)C)O2 | . | 73*
O=C(Cc1cn(-c2ccc(Nc3cnccn3)nn2)c2ccccc12)NCc1cccc(C(F)(F)F)c1 | 12 | 9
CNC(=O)c1ccc2cnc(Nc3ccc(-n4cnc(N5CCOCC5)n4)cc3)nc2c1 | -45 | 50*
Cn1cnnc1-c1ccc(Nc2nccc(-c3cncc(N4CCOCC4)c3)n2)cc1 | 7 | 58*
CC(C)(C)OC(=O)NC(Cc1c[nH]c2ccccc12)C(=O)O (stereo unspecified) | . | 5
c1cnc(Nc2cc(NC3CC3)ncn2)cn1 | 6 | 4
c1cc(Nc2nc3ncnc(Nc4ccc5c(c4)OCO5)c3[nH]2)ncn1 | 15 | 9
SMILES | ASK1 inh | ULK1 inh
c1cn(-c2ccc(Nc3nc(NC4CC4)c4ncn(-c5ccsc5)c4n3)cc2)cn1 | 14 | 53*
CC(=O)Nc1ccc(NC(=O)Cc2cn(-c3ccc(NCCCN4CCCC4=O)nn3)c3ccccc23)cc1 | 5 | 44*
Cc1cnc(NCCCN2CCCC2=O)nc1Nc1ccc(Oc2ccccc2)cc1 | 11 | 49*
Cc1cc(Nc2ccc(N3CCOCC3)cc2)nc(Nc2cnccn2)n1 | -2 | 15
O=C1c2c(O)cccc2Cc2cccc(O)c21 | . | 60*!
Cc1cnc(Nc2cccc(N(C)C)c2)nc1NC1CC1 | 8 | 46*
Cc1[nH]ncc1-c1cc(F)cc(-c2ccnc(Nc3ccc(-n4cnc(C(F)(F)F)n4)cc3)n2)c1 | 25 | -2
CCc1nnc(-c2cc3ccccc3n2CC(=O)Nc2cccc(Cl)c2)o1 | . | -19
Nc1nc(Nc2ccc(-n3ccnc3)cc2)nc2c1ncn2C1CCCCC1 | 0 | -29
CC(=O)Nc1ccc(Nc2nc(Nc3ccc4ncccc4c3)nc3c2ncn3C(C)C)cc1 | -8 | 34
CNC(=O)c1ccccc1Nc1nc(Nc2ccc(N3CCOCC3)c(F)c2)ncc1Cl | -60 | 90*

Screens (PubChem BioAssay)
